# Screening results as filed in PubChem BioAssay.
# PNC inhibitor: blocks assembly of the perinucleolar compartment; PC3M PTB-GFP, PNC prevalence imaging, 16 h; hits give low values; activity change (PNC), negative = inhibition, % at 10 µM; 140,000 compounds, 3.1% hits; AID 2417;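 active = readout at or below -70, meaning at least 70% loss of cells showing the perinucleolar compartment, a nuclear body marking cancer cells; inconclusive = readout between -30 and a set limit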;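 note: plate controls were DMSO wells for no effect and camptothecin positive control wells for full effect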
#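 PC3M cells stably expressing PTB-GFP, 750–1000 cells/well, treated 16 h at 37 °C with compound (23 nl of library stock), in duplicate. After paraformaldehyde fixation and Hoechst stain, imaged at 20x; PNC prevalence scored by image analysis.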
# LMNA splice mod: LMNA splicing modulation; HeLa LMNA splicing GFP/RFP minigene ratio, 48 h; Potency, µM (top dose mostly 46.1 µM), inactives show at the top dose ratio change, negative = inhibition, most hits filed as inhibitors; 200,000 compounds, 0.01% hits; active = well fitted inhibition curve with a large enough effect in the signal ratio, with a control signal flat, not every such curve was filed as active; inconclusive = small, poorly fitted or top-dose-only effect, or effect the other way, or a change in a side signal; the % refers to the signal ratio; note: potency is the fitted concentration of half-maximal effect
#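 Read-out is the ratio of GFP to DsRed2 object intensity, acquired by 488 nm laser-scanning cytometry on HeLa lamin A-EGFP minigene reporter cells. Compound incubation 48 hrs at 37 °C in Opti-MEM with 2% FBS; DMSO 0.5% final.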
# ALDH1A1 block: blocks purified human ALDH1A1 activity | P00352 | Purified ALDH1A1, NADH fluorescence, propionaldehyde substrate | Potency, µM (titrated, usually from 75.3 µM), for the others: top-dose activity, negative = inhibition, actives largely listed as inhibitors | 220,000 compounds, 7.3% hits;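 note: potency is the fitted concentration of half-maximal effect; plate controls were no enzyme wells and a reference inhibitor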
# Target sequence (P00352 whole entry, looked up): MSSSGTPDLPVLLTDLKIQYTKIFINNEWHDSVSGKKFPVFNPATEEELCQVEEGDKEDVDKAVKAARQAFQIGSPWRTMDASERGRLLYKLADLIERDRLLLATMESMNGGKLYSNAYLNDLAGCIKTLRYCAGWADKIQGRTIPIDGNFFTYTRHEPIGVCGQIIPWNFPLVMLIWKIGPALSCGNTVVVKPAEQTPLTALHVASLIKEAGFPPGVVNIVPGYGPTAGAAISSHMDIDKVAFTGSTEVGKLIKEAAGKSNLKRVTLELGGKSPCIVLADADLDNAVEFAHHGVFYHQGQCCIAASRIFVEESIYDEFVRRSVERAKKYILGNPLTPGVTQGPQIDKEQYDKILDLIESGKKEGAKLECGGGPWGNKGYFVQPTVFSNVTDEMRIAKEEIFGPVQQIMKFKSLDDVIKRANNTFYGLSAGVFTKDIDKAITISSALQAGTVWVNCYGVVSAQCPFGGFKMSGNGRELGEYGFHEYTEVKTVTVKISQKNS
# HPGD inh: blocks human HPGD enzyme activity; P15428; purified HPGD, NADH fluorescence kinetic, PGE2 substrate; Potency, µM, without a hit: at the top dose activity change, negative = inhibition, most hits filed as inhibitors; 150,000 compounds, 4.3% hits; AID 894; note: potency is the fitted concentration of half-maximal effect
#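 NADH formation kinetics: reaction with 30 uM PGE2 and 1 mM NAD+ (final), 20 nM enzyme, Tris-HCl pH 8 with Tween 20, after 15 min compound preincubation at room temperature. Fluorescence change, last versus first of five reads.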
# ALOX12 inhib: 12-hLO (ALOX12) enzyme inhibition; purified 12-hLO, xylenol orange hydroperoxide absorbance; 150,000 compounds, 0.12% hits; Potency, µM (doses to about 57.1 µM), for inactives: at the highest dose activity change, negative = inhibition, usual class: inhibitors; P18054; AID 1452; active = well fitted inhibition curve with a large enough effect; inconclusive = small, poorly fitted or top-dose-only effect; note: potency is the fitted concentration of half-maximal effect; nearly all actives have a fitted effect of over 55% in size
#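 150 nM 12hLO, 25 mM Hepes pH 7.0 + 0.01% Triton X-100; cpd preinc 15 min RT; 40 uM arachidonic acid, 30 min RT; Fe-XO 30 min; A573/A405 ratio as read-out.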
# An asterisk follows results filed as active; ? = inconclusive; nt = not tested or not shown; [ ] = dose if it differs, or a comment. Rows were chosen to be rich in hits. Some 10% of all compounds tested hit in one or more screens of this group. Unless noted, calls come from the whole dose curve; as a rule, active = well fitted inhibition curve with a large enough effect (not every such curve was filed as active); inconclusive = small, poorly fitted or top-dose-only effect, or another doubt; inactive = no such curve, though single readings can be large or run the other way. Unless noted, % is set by controls: 0 for no effect and ±100 for the full control effect.
SMILES,PNC inhibitor,LMNA splice mod,ALDH1A1 block,HPGD inh,ALOX12 inhib
COc1ccc(C(=O)NNC(=O)Cc2ccc(-c3ccccc3)cc2)cc1OC,14,8%,14%,-19%,-1%
O=C(CSC1=NC(=O)C(c2ccccc2)C(=O)N1)Nc1ccccc1Cl (configuration not stated),?,15%,20µM*,-9%,-1%
CCOc1cc(-c2cc(-c3ccc(N)cc3)nc(N)c2C#N)ccc1O,66,-19%,?,?,-10%
COC(=O)C1CCN(C(=O)COC(=O)c2ccc(OC)c(S(=O)(=O)N3CCCc4ccccc43)c2)CC1,nt,-2%[46 µM],4.5µM*,nt,nt
C=C(C)COc1ccc(-c2nc(N)ncc2-c2ccc(OC)cc2)c(O)c1,55,?,?,?,-2%
C=C1C(=O)[C@]23[C@H](O)[C@H]1CC[C@H]2[C@@]12COC3(O)[C@H](O)[C@@H]1C(C)(C)CC[C@@H]2O,nt,nt,9%,?,-12%[0.00818 µM]
Cc1ccsc1C(=O)Nc1ccc2c(c1)OCCO2,-17,-14%,0%,32µM*,0%
CCOC(=O)c1c(C)oc2ncnc(N3CCN(c4ccccc4OC)CC3)c12,nt,-17%[46 µM],nt,nt,nt
CC(=O)Nc1cccc(Oc2ccc3c(c2)C(=O)N(CCC(=O)O)C3=O)c1,-15,-5%,2%,25µM*,3%
CCN(CC)c1ccc(C(=S)NCc2ccccc2)cc1,nt,nt,10µM*,nt,nt
O=C(CN1CCCCC1)NC(=O)NCc1ccccc1,61,-4%,5%,-13%,9%
COc1ccc(S(=O)(=O)NCCSCc2ccco2)cc1OC,3,-10%,?,-11%,0%
O=C1CC(C(=O)Nc2ccccc2)C2(CCCCC2)O1 (configuration not stated),3,-1%,8%,-14%,-2%
COc1ccc(COC(=O)N/N=C2/C[C@@H](O)[C@@H](O)[C@@H]3[C@@H]4C(=O)N(C(C)(C)C)C(=O)[C@H]4CC[C@@H]23)cc1,nt,nt,1%[13.5 µM],nt,nt
CCOC(=O)C1CCCN(C(=O)c2cc3nc(-c4cccc(OC)c4)cc(C(F)(F)F)n3n2)C1 (configuration not stated),-80*,6%,?,16µM*,-22%
S=c1[nH]nc(-c2ccco2)n1/N=C/c1ccc(Cl)c(Cl)c1,-11,-20%,?,nt,0%
CO/N=C/c1ccc(N2CCN(C(=O)c3ccc(F)cc3)CC2)c([N+](=O)[O-])c1,2,?,15%,-25%,-4%
CCN1C(=S)SC(=O)C1=C1C=C(C)N(CCOC)C(C)=C1,-1,?,6.3µM*,-27%,-8%
COc1ccc(C2=C/C(=C\c3cccc(OC(C)=O)c3)C(=O)O2)cc1,1,-13%,25µM*,-20%,-9%
CCc1ccc(S(=O)(=O)Nc2cccc(-c3ccc(N4CCC(C)CC4)nn3)c2)s1,nt,0%[46 µM],nt,nt,nt
COCCCN(C(=S)NC(=O)c1ccc(Br)cc1)c1c(N)n(Cc2ccccc2)c(=O)[nH]c1=O,nt,-14%[46 µM],-10%,nt,nt
Cc1ccc(NC(=O)C(c2ccccc2)N(C)C)cc1Cl (configuration not stated),nt,-26%[46 µM],1.4µM*,nt,nt
Cc1cc(S(=O)(=O)N2CCC(NC(=O)C34CC5CC(CC(C5)C3)C4)CC2)ccc1-n1cnnn1,29,7%,?,-22%,-2%
CNC(=O)c1nnsc1S(=O)(=O)c1ccc(Cl)cc1,nt,?,2µM*,nt,nt
c1ccc(Cc2nn3c(-c4ccncc4)nnc3s2)cc1,19,12%,22µM*,28µM*,2%
SMILES,PNC inhibitor,LMNA splice mod,ALDH1A1 block,HPGD inh,ALOX12 inhib
O=C(NC(=S)Nc1nc2ccccc2s1)c1cccs1,-100*,?,3.5µM*,-18%,0%
Cc1ccc(NC(=S)Nc2cccc3cnccc23)cc1C,nt,nt,2.5µM*,nt,nt
O=C(c1cccn2c(=O)c3cc(Cl)ccc3nc12)N1CCN(c2ccccc2F)CC1,nt,0%[46 µM],nt,nt,nt
CN1C(=O)/C(=N\OC(=O)c2cccc3ccccc23)c2ccccc21,38,?,14µM*,?,-2%
CN1CC=C2C(C#N)=C(N)C(C#N)(C#N)[C@H](c3cccs3)[C@H]2C1,-94*,-9%,?,?,-3%
CC(C)CN1CCC2(CC1)CCN(C(=O)c1cnccn1)CC2,nt,nt,6%,-4%,1%
COc1cc2nc(C3CCC3)nc(N3CCN(c4ccccn4)CC3)c2cc1OC,4,?,8.9µM*,-11%,-2%
COc1ccc(CC(=O)NCC(c2cccs2)S(=O)(=O)c2ccc(Cl)cc2)cc1 (configuration not stated),nt,-13%[46 µM],nt,nt,nt
Cc1ccc(S(=O)(=O)N2CCCC2C(=O)OCc2ccco2)cc1 (configuration not stated),-108*,11%,2.8µM*,-14%,-16%
Cc1ccc(OCc2nn3c(-c4ccco4)nnc3s2)cc1,13,-12%,-12%,nt,-6%
CCOc1ccc(Nc2n[nH]c(=S)s2)cc1,0,-6%,1.3µM*,nt,-9%
O=c1c(CN2CCN(c3ccccn3)CC2)coc2ccccc12,9,0%,25µM*,-2%,-3%
COCCNc1ncnc2ccc(-c3ccccc3C)cc12,nt,9%,?,nt,nt
N#CCCN1CCN(C(=S)c2ccc(-c3cccc(Cl)c3)o2)CC1,-19,?,11µM*,28µM*,-19%
Fc1ccccc1-n1[nH]nnc1=S,35,6%,2.2µM*,25µM*,-1%
CN(Cc1ccccc1)C(=O)COC(=O)c1ccc2c(c1)OCO2,-3,-10%,2%,-14%,-13%
COCCCNC(=O)C1CCN(c2ncnc3c2nc2n3CCCCC2)CC1,nt,-5%[46 µM],nt,nt,nt
CC1CCN(c2cc(N3CCOCC3)c([N+](=O)[O-])cc2F)CC1,-27,?,-40%,-21%,-11%
O=C(c1cnn2c(C(F)(F)F)cc(-c3ccc(Br)cc3)nc12)N1CCOCC1,?,9%,16%,?,3%
COC(=O)c1ccc(CSc2nc(N3CCOCC3)c3c(c2C#N)CC(C)(C)OC3)o1,?,-2%,1.3µM*,-13%,-20%
COC(=O)c1c(NC(=O)COC(=O)Cn2cnc3ccccc32)sc2c1CCCC2,-29,-13%,14µM*,-20%,-4%
O=C(Nc1ccc2c(c1)OCO2)[C@@H]1[C@@H]2C(=O)N(C3CCCCC3)C(=O)[C@@H]2C2c3ccccc3C=CN21 (some centres not stated),15,-11%,11µM*,-10%,1%
COC(=O)c1c(NC(=O)Cn2nc(C(F)F)cc2C(F)F)sc(C)c1C,?,10%,11µM*,28µM*,-9%
COc1ccccc1Cn1c(CNS(=O)(=O)c2ccc(Cl)s2)nc2cccnc21,nt,-2%[46 µM],nt,nt,nt
N#Cc1c(-c2ccccc2)no[n+]1[O-],nt,?,5µM*,-11%,-3%
CCOC(=O)c1c(C)[nH]c(C2=NNC(=NC3CC3)SC2)c1C,nt,-23%[46 µM],18µM*,nt,nt
